# Data: PubChem BioAssay (NCI)
# About 79,000 compounds went through this panel and 15% of them were active in at least one assay; those are over-represented in the sample as a whole. Values without a mark were called inactive. Activity calls are given as the source filed them. Rule as the data show it: active = growth inhibition above about 70%; inactive = the rest.
# How the values were obtained:
# [1] = NCI Yeast Anticancer Drug Screen. Data for the wt1 strain (AID 149);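 also: 0% = growth of vehicle-treated wt1 cultures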; conditions: S. cerevisiae wt1 strain (SPY 50644) growth inhibition, active compounds read high
# In short: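 Each compound is tested on wt1 yeast and the loss of growth versus vehicle gives the inhibition value.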
# [2] = NCI Yeast Anticancer Drug Screen. Data for the rad50EPP+ strain (AID 151);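 also: 0% = growth of vehicle-treated control cultures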; conditions: S. cerevisiae rad50 mutant strain, active compounds read high
# In short: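 Yeast strain carrying rad50 alteration (rad50EPP+) exposed to compounds; growth inhibition measured relative to vehicle-treated controls.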
# [3] = NCI Yeast Anticancer Drug Screen. Data for the mgt1 strain (AID 153); conditions: S. cerevisiae mgt1 mutant growth inhibition, active compounds read high
# In short: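 Yeast mgt1 strain (DNA repair/cell-cycle alteration panel) exposed to compounds; growth inhibition measured relative to vehicle-treated controls.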
# [4] = NCI Yeast Anticancer Drug Screen. Data for the rad50 strain (AID 155);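 also: 0% = growth of vehicle-only cultures of the same strain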; conditions: S. cerevisiae rad50 strain growth inhibition, active compounds read high
# In short: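 Vehicle-treated cultures provide the reference for the growth inhibition reported for compound-exposed, repair-deficient yeast.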
# [5] = NCI Yeast Anticancer Drug Screen. Data for the mec2-1 strain (AID 157); conditions: S. cerevisiae mec2-1 strain, active compounds read high
# In short: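 mec2-1 yeast strain, carrying an alteration in DNA damage repair or cell cycle control, was exposed to compounds; growth inhibition was measured relative to vehicle-treated controls.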
# [6] = NCI Yeast Anticancer Drug Screen. Data for the rad14 strain (AID 159);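 also: 0% = growth of vehicle-treated control cultures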; conditions: S. cerevisiae rad14 strain growth inhibition, active compounds read high
# In short: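 Inhibition of growth is reported for a repair-deficient yeast mutant following compound treatment, calculated relative to cultures that received vehicle.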
# [7] = NCI Yeast Anticancer Drug Screen. Data for the sgs1 mgt1 strain (AID 161);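 also: 0% = growth of cultures given vehicle only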; conditions: S. cerevisiae sgs1 mgt1 strain, active compounds read high
# In short: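 Growth of a repair-deficient yeast mutant was monitored after compound treatment and expressed as inhibition relative to vehicle-treated cultures.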
# [8] = NCI Yeast Anticancer Drug Screen. Data for the CLN2oe strain (AID 163);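 also: 0% = growth of vehicle-only control cultures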; conditions: S. cerevisiae CLN2oe strain, active compounds read high
# In short: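 Yeast cells carrying a defined cell-cycle control alteration were exposed to test compounds. Growth inhibition was scored against vehicle-treated control cultures.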
# [9] = NCI Yeast Anticancer Drug Screen. Data for the cln2 rad14 strain (AID 165);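 also: 0% = growth equal to vehicle treated cultures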; conditions: S. cerevisiae cln2 rad14 strain, active compounds read high
# In short: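 Yeast carrying cln2 and rad14 alterations (cell cycle control and DNA damage repair) were exposed to compounds. Growth inhibition was measured against vehicle-treated controls.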
# [10] = NCI Yeast Anticancer Drug Screen. Data for the bub3 strain (AID 167); conditions: S. cerevisiae bub3 mutant strain, active compounds read high
# In short: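 Mutant yeast screening strain plus compound; vehicle-treated cultures serve as the 0% inhibition reference.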
# [11] = NCI Yeast Anticancer Drug Screen. Data for the wt2 strain (AID 169); conditions: S. cerevisiae wt2 strain growth inhibition, active compounds read high
# In short: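 Yeast cells were exposed to test compounds, and growth inhibition was measured relative to vehicle-treated controls.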
# [12] = NCI Yeast Anticancer Drug Screen. Data for the mlh1 strain (AID 171);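 also: 0% = growth of vehicle-treated control cultures of the same strain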; conditions: S. cerevisiae mlh1 strain growth inhibition, active compounds read high
# In short: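 Yeast carrying a defined genetic alteration in DNA damage repair or cell cycle control were exposed to test compounds. Growth inhibition was measured relative to vehicle-treated controls.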
# [13] = NCI Yeast Anticancer Drug Screen. Data for the sgs1 strain (AID 173);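 also: 0% = growth of vehicle-only control cultures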; conditions: S. cerevisiae sgs1 mutant, active compounds read high
# In short: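 Yeast mutant strains carrying defined defects in DNA damage repair or cell cycle control were exposed to test compounds. Growth inhibition was scored against vehicle-treated controls.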
# [14] = NCI Yeast Anticancer Drug Screen. Data for the mlh1 rad18 strain (AID 175); conditions: S. cerevisiae mlh1 rad18 strain growth inhibition, active compounds read high
# In short: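 Growth inhibition of the yeast strain was measured after compound exposure and expressed relative to vehicle-treated controls. The strain carries defined defects in DNA damage repair.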
# [15] = NCI Yeast Anticancer Drug Screen. Data for the rad18 strain (AID 177); conditions: S. cerevisiae rad18 mutant growth inhibition, active compounds read high
# In short: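 Yeast carrying a defined DNA damage repair alteration were exposed to compounds. Growth inhibition was expressed relative to vehicle-treated controls.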
# [16] = at 5.0 µM (retest, dose inferred, filed as 0.5)
# [17] = at 50.0 µM (retest, dose inferred, filed as 5.0)
smiles,measurement,setting,value
Nc1ccc2cc(Br)c3ccccc3c2c1,growth inhibition,[1]; at 1.2 µM,0%
same,growth inhibition,[1]; at 3.7 µM,1%
same,growth inhibition,[1]; at 11.0 µM,-2%
same,growth inhibition,[1]; at 33.0 µM,-2%
same,growth inhibition,[1]; at 100.0 µM,75% (active)
same,growth inhibition,[2]; at 1.2 µM,3%
same,growth inhibition,[2]; at 3.7 µM,5%
same,growth inhibition,[2]; at 11.0 µM,22%
same,growth inhibition,[2]; at 33.0 µM,39%
same,growth inhibition,[2]; at 100.0 µM,26%
same,growth inhibition,[3]; at 1.2 µM,-1%
same,growth inhibition,[3]; at 3.7 µM,-3%
same,growth inhibition,[3]; at 11.0 µM,-1%
same,growth inhibition,[3]; at 33.0 µM,-1%
same,growth inhibition,[3]; at 100.0 µM,-3%
same,growth inhibition,[4]; at 1.2 µM,0%
same,growth inhibition,[4]; at 3.7 µM,1%
same,growth inhibition,[4]; [16],5%
same,growth inhibition,[4]; at 11.0 µM,1%
same,growth inhibition,[4]; at 33.0 µM,16%
same,growth inhibition,[4]; [17],41%
same,growth inhibition,[4]; at 50.0 µM,86.2% (active)
same,growth inhibition,[4]; at 100.0 µM,20%
same,growth inhibition,[5]; at 1.2 µM,-3%
same,growth inhibition,[5]; at 3.7 µM,-1%
same,growth inhibition,[5]; [16],-18%
same,growth inhibition,[5]; at 11.0 µM,0%
same,growth inhibition,[5]; at 33.0 µM,3%
same,growth inhibition,[5]; [17],6%
same,growth inhibition,[5]; at 50.0 µM,73.7% (active)
same,growth inhibition,[5]; at 100.0 µM,6%
same,growth inhibition,[6]; at 1.2 µM,-1%
same,growth inhibition,[6]; at 3.7 µM,0%
same,growth inhibition,[6]; at 11.0 µM,4%
same,growth inhibition,[6]; at 33.0 µM,8%
same,growth inhibition,[6]; at 100.0 µM,21%
same,growth inhibition,[7]; [16],13%
same,growth inhibition,[7]; [17],50%
same,growth inhibition,[7]; at 50.0 µM,88.5% (active)
same,growth inhibition,[8]; at 1.2 µM,-2%
same,growth inhibition,[8]; at 3.7 µM,-19%
same,growth inhibition,[8]; at 11.0 µM,-1%
same,growth inhibition,[8]; at 33.0 µM,-4%
same,growth inhibition,[8]; at 100.0 µM,-16%
same,growth inhibition,[9]; [16],15%
same,growth inhibition,[9]; [17],18%
same,growth inhibition,[9]; at 50.0 µM,40.1%
same,growth inhibition,[10]; at 1.2 µM,0%
same,growth inhibition,[10]; at 3.7 µM,2%
same,growth inhibition,[10]; [16],10%
same,growth inhibition,[10]; at 11.0 µM,2%
same,growth inhibition,[10]; at 33.0 µM,-1%
same,growth inhibition,[10]; [17],31%
same,growth inhibition,[10]; at 50.0 µM,71.5% (active)
same,growth inhibition,[10]; at 100.0 µM,-6%
same,growth inhibition,[11]; at 1.2 µM,-1%
same,growth inhibition,[11]; at 3.7 µM,0%
same,growth inhibition,[11]; at 11.0 µM,-3%
same,growth inhibition,[11]; at 33.0 µM,2%
same,growth inhibition,[11]; at 100.0 µM,80% (active)
same,growth inhibition,[12]; at 1.2 µM,-1%
same,growth inhibition,[12]; at 3.7 µM,-1%
same,growth inhibition,[12]; at 11.0 µM,-1%
same,growth inhibition,[12]; at 33.0 µM,1%
same,growth inhibition,[12]; at 100.0 µM,2%
same,growth inhibition,[13]; at 1.2 µM,-2%
same,growth inhibition,[13]; at 3.7 µM,-2%
same,growth inhibition,[13]; at 11.0 µM,-1%
same,growth inhibition,[13]; at 33.0 µM,4%
same,growth inhibition,[13]; at 100.0 µM,9%
same,growth inhibition,[14]; [16],28%
same,growth inhibition,[14]; [17],65%
same,growth inhibition,[14]; at 50.0 µM,90.3% (active)
same,growth inhibition,[15]; at 1.2 µM,-3%
same,growth inhibition,[15]; at 3.7 µM,-2%
same,growth inhibition,[15]; at 11.0 µM,-4%
same,growth inhibition,[15]; at 33.0 µM,-1%
same,growth inhibition,[15]; at 100.0 µM,-5%
